Data on 35 compounds can be found in PubChem BioAssay AID2783 (National Center for Advancing Translational Sciences (NCATS), 2010).

Inconclusive results are not listed. Unmarked numbers belong to inactive results. Calls come from the whole dose curve; as a rule, active = well fitted inhibition curve with a large enough effect in the polarisation, with a control signal flat (not every such curve was filed as active); inconclusive = small, poorly fitted or top-dose-only effect, or effect the other way, or a change in a side signal; inactive = no such curve, though single readings can be large or run the other way; the % refers to the polarisation.
% is set by controls: 0 for no effect and ±100 for the full control effect.

Chain of Menin (Homo sapiens) (O00255 whole entry, looked up): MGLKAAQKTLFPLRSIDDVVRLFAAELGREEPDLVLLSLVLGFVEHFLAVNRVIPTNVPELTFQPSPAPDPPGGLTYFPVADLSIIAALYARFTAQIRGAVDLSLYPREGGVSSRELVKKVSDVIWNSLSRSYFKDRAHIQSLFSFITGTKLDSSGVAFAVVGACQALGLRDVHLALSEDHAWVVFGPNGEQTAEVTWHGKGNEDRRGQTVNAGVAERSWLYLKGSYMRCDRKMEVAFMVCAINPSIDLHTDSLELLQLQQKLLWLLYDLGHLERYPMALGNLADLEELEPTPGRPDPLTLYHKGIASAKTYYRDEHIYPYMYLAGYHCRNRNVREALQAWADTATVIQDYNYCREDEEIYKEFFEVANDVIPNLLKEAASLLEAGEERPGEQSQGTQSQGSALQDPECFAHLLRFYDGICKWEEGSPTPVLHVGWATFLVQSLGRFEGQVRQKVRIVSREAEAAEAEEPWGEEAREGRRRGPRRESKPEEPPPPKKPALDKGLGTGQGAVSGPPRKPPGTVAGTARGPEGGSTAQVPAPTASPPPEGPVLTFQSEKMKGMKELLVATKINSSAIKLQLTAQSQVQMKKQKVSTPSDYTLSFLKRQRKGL

The experiment addresses Menin (Homo sapiens) (UniProt O00255). Nature of the experiment: Confirmation of Inhibitors Targeting the Menin-MLL Interaction in MLL Related Leukemias: Competition With Fluorescein Labeled MLL-derived Peptide. Conditions: Fluorescence polarization, fluorescein-MLL peptide displacement from menin; series mostly up to 100 µM; activity change, negative = inhibition: at the top concentration. In general terms: In fluorescence polarisation assays a small probe gives low polarisation when free and higher when bound to something large.
Take `COc1cccc(-c2nn(-c3ccccc3)cc2/C=C\C(=O)c2cccs2)c1`: the “activity change, negative = inhibition” value is -5.34%. The figure for `COC(=O)Cc1c(C)nc2nc(-c3ccc(OC)cc3)[nH]n2c1=O` is -3.09% [at 288 µM]; for `CCOC(=O)Cn1c2ccccc2n2nc(CCC(=O)O)c(=O)nc12` it is -2.55%. The figure for `Cc1ccc(NS(=O)(=O)c2csc(C(N)=O)c2)cc1C` is 1.62% [at 288 µM]; for `Cc1ccc(/C=C2\SC(=S)N(CC(=O)Nc3ncc(Cc4ccccc4Cl)s3)C2=O)cc1` it is 30.8% [at 288 µM]; for `COc1ccc2nc(NC(=O)CSc3nnc(N)s3)sc2c1` it is 1.97%. The figure for `O=C(NCC1CCCO1)c1ccc(OC2CCN(C(=O)C3CC3)CC2)cc1` (stereo not given) is 2.79%; for `COc1ccc(CN2CCC(Cc3ccccc3)CC2)c(C)c1C` it is -1.64%. In the case of `OC(c1ccccn1)(c1ccccn1)c1ccccn1`, the “activity change, negative = inhibition” value is -4.63% [at 288 µM]. The figure for `O=C(Cn1c(=O)c2c3c(sc2n(Cc2ccccc2)c1=O)CCCC3)NCCO` is 2.27% [at 288 µM]; for `Clc1ccc(-c2nnc(-c3ccccc3)nc2-c2c[nH]c3ccccc23)cc1` it is -4.02%; for `CC(=O)O[C@H]1CSC[C@H]1NC(=O)c1ccccc1` it is -0.821%. For `NS(=O)(=O)c1ccc(NC(=O)c2ccc(S(=O)(=O)N3CCc4ccccc43)cc2)cc1` the value was 43.2% [at 288 µM]; for `O=C(/C=C/c1ccccc1)c1cccs1`, -28.1% [at 288 µM]; for `CCCN(CCC)CCCNC(=O)c1cc2c(=O)[nH]c3ccccc3c2s1`, -12%. As for `CCn1ncc(C(=O)Nc2cc(C)on2)c1C`, the “activity change, negative = inhibition” value was -11.3%. The figure for `COc1ccccc1N(CC1CO1)S(=O)(=O)c1ccccc1` (stereo not given) is -17.6%; for `C/C(=N\NC(=O)c1nnn(-c2nonc2N)c1C)c1ccc(-c2ccccc2)cc1` it is -9.36%; for `O=C1NC(=S)N/C1=C/c1ccc2ccccc2c1` it is 49.6% [at 288 µM]. For `Cc1cc2nc(-c3ccc(SCC(=O)Nc4ccc5c(c4)OCCO5)nc3)[nH]c2cc1C` the value was 43.2% [at 288 µM]. The figure for `CC(=O)Nc1ccc(-c2cc(-c3ccc(NC(C)=O)cc3)nc(-c3ccc(NC(C)=O)cc3)n2)cc1` is -13.7%. With `O=C(Nc1ccc2c(c1)OCO2)c1ccccc1`, the “activity change, negative = inhibition” value is -1.62%.

Take `Cc1ccc(C2=NN(C(=O)c3ccccc3F)C(c3ccccc3F)C2)cc1` (stereo not given): the “activity change, negative = inhibition” value is 1.79% [at 288 µM]. For `O=C(Nc1nnc(-c2ccccc2SCc2ccccc2)s1)Nc1ccccc1F` the value was -5.58%; for `CCOc1ccc(NC(=O)c2cccc(OC(=S)N3CCC(C)CC3)c2)cc1`, -20.4%; for `COC(=O)COc1ccc(C(C2C(=O)CC(C)(C)CC2=O)C2C(=O)CC(C)(C)CC2=O)cc1`, -17.7%. The figure for `C[C@@H]1CN(C(=O)c2nc3ccc(Cl)cn3c2CNCC[C@@H]2C[C@@H]3C=C[C@H]2C3)C[C@H](C)O1` is 1.86%. For `C=C(C)[C@@H]1CC=C(CN2CCN(Cc3ccccc3)CC2)CC1` the value was -13.5%; for `CCCCn1c(SCC(=O)NCc2ccc(OC)c(C(=O)O)c2)nc2cc(S(N)(=O)=O)ccc21`, -8.37% [at 288 µM]. As for `COCC(=O)Nc1cccc2ccccc12`, the “activity change, negative = inhibition” value is -12.3%. For `O=c1c2ccccc2nc(N/N=C/c2c(O)ccc3ccccc23)n1O` the value was 9.5% [at 288 µM]; for `COc1ccc(NC2=C(NCCO)C(=O)c3ccccc3C2=O)cc1`, 3.49% [at 288 µM]; for `Cc1ccc(S(=O)(=O)c2cc(OC(=O)c3ccco3)ccc2OC(=O)c2ccco2)cc1`, -3.07%.

For the compound `Cc1cccc(NC(=O)CSc2nc3ccc(NC(=O)CSc4nnnn4-c4ccccc4)cc3s2)c1C`, the “activity change, negative = inhibition” value is 36.8% [at 288 µM].

On to `Cc1[nH][nH]c(=O)c1C(c1c(C)[nH][nH]c1=O)c1cn(Cc2ccccc2Cl)c2ccccc12`, for which the “activity change, negative = inhibition” value is -9.42% [at 288 µM].
